# In PubChem BioAssay AID1445 (SRMLSC, 2008):
# Several values for one entry are separate records, joined by “and”; a condition that tells them apart may be missing. Equal entries are not always repeated. Hit rate of the full screen: of about 220,000 compounds, about 910 (0.41%) were called active. The sample holds actives, similar compounds and a random draw of the others, so the mix is not that of the screen.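 Rule for the calls: active = primary inhibition above the hit cutoff, then over 50% inhibition at one or more dose response concentrations (cut at about 23% in these data, passing the limit was not always enough); inconclusive = conflicting primary data, or primary hits not chosen for dose response; inactive = low primary inhibition, or under 50% at every dose.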 Measured potencies and affinities stand elsewhere. The source holds several records for some structures; these can differ, active in one and inactive in another.
# Target: Aminopeptidase N (Plasmodium falciparum (isolate 3D7)) (UniProt O96935)
# Sequence (O96935 whole entry, looked up): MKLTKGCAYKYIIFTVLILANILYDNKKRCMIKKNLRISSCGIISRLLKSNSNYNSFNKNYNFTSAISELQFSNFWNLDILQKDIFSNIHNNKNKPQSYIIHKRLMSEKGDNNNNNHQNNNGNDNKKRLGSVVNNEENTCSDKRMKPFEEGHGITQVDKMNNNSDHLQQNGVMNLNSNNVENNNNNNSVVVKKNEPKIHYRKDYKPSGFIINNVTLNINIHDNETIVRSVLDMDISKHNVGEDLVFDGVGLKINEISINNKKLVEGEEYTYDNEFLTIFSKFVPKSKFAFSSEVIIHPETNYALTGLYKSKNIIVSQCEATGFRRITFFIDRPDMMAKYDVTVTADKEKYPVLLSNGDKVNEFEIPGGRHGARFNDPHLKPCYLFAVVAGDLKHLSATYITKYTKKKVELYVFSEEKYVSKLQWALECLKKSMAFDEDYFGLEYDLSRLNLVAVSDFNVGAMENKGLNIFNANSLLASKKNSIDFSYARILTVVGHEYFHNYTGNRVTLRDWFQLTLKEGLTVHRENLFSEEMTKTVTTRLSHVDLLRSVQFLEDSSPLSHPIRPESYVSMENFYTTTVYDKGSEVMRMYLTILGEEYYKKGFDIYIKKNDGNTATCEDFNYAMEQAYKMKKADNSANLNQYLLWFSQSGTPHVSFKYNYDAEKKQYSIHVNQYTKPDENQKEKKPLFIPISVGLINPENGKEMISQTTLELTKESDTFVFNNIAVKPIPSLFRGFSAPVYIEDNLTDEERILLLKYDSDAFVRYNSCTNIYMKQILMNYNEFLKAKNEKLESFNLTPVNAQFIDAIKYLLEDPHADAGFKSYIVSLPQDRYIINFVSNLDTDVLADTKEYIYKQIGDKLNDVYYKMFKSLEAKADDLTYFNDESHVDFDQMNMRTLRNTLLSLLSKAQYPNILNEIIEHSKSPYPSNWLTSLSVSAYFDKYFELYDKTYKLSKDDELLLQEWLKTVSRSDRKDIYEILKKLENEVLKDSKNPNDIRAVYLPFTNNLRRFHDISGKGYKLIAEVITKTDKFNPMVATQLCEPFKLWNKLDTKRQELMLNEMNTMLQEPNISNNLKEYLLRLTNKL
# Experiment: malaria alanyl aminopeptidase activity blockers – biochemical, fluorogenic H-Leu-NHMec substrate, 1536-well (AID 1445);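 note: plate controls were DMSO full reaction for no effect and no enzyme background for full effect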
# Conditions: recombinant M1AAP, H-Leu-NHMec fluorogenic kinetic assay; at 30 µM, stronger effect = higher value unless noted
row,SMILES,inhibition
1,Oc1c(C(c2cccc(F)c2)N2CCN(Cc3ccccc3)CC2)sc2ncnn12 (stereo unspecified),9.71% (inactive)
2,COc1ccc(-n2c(SCC(=O)NCc3ccco3)nnc2-c2c[nH]c3ccccc23)cc1,3.42% (inactive)
3,CSc1nc(C)cc(C)c1C(N)=O,6.25% (inactive)
4,Fc1ccc(-c2nc3c(Cl)cc(C(F)(F)F)cn3c2Cl)cc1,-1.92% (inactive)
5,COc1ccc(CCNC(=O)C2CCN(S(=O)(=O)c3cc(OC)ccc3OC)CC2)cc1,14.3% (inactive)
6,Cc1ccc(Oc2cc(NC(=O)CCCn3nc([N+](=O)[O-])c(Cl)c3C)cc([N+](=O)[O-])c2)cc1,2.94% (inactive)
7,O=[N+]([O-])c1cccc(S(=O)(=O)NCCc2cn3ccccc3n2)c1,-0.31% (inactive)
8,O=C(CCC(=O)Nc1ccccc1)N/N=C/C=C/c1ccccc1,7.53% (inactive)
9,Cc1c2cc(O)c(=O)cc-2oc2cc(O)c(O)cc12,24.7% (active) and 6.57% (inactive)
10,COCCCNc1nc2ccccc2[nH]c1=O,7.88% (inactive)
11,COc1ccc(-c2nn(-c3ccccc3)cc2/C=C/C(=O)N2CCN(c3ccccn3)CC2)cc1,1.49% (inactive)
12,COc1ccc(NC(=O)c2ccc(-c3ccccc3Cl)o2)cc1,2.03% (inactive)
13,CCOC(=O)CC1C(=O)NCCN1S(=O)(=O)c1ccc(OC)cc1 (stereo unspecified),-8.28% (inactive)
14,Fc1ccc(CN2CCSCC2)cc1Br,0.38% (inactive)
15,CCC(=O)N1N=C(c2c(-c3ccccc3)c3cc(Cl)ccc3[nH]c2=O)CC1c1ccco1 (stereo unspecified),22.1% (inactive)
16,CCN(CC)S(=O)(=O)c1cccc(C(=O)Nc2cccnc2)c1,-0.19% (inactive)
17,COc1cc(C)nc(N2CCCC(C(=O)Nc3cccc(Cl)c3Cl)C2)n1 (stereo unspecified),1.36% (inactive)
18,CC(=NCc1cccnc1)C1=C(O)c2ccccc2C1=O,4.58% (inactive)
19,N#Cc1c(N)sc2c1CCCCCC2,7.78% (inactive)
20,CC(=O)Nc1ccc(-c2nnc(SCC(=O)Nc3ccc4c(c3)oc3ccccc34)n2C)cc1,8.23% (inactive)
21,c1ccc(CCCCNCC2COc3ccccc3O2)cc1 (stereo unspecified),0.11% (inactive)
22,CC(C)=CC(=O)NCCc1ccccc1,0.11% (inactive)
23,COC(=O)c1ccc(CSc2nc3c(c(=O)n2-c2ccccc2)SCC3)o1,5.07% (inactive)
24,O=C(Cc1cccs1)Nc1nnc(-c2ccc(F)cc2)s1,-2.11% (inactive)
25,O=[N+]([O-])c1ccc(C[n+]2cc(-c3ccccc3)n3c2CCCCC3)cc1,-1.78% (inactive)
26,O=C(O)c1ccc(N2C(=O)c3cccc4c(C(=O)O)ccc(c34)C2=O)cc1,10.1% (inactive)
